We go through seven compounds from PubChem BioAssay (NCATS).

One assay relates to C2A. Briefly: qHTS profiling for inhibitors of Plasmodium falciparum proliferation (AID 504749).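 For activity, negative = inhibition: 0% = DMSO vehicle and full inhibition = artemisinin control.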 Note: nearly all actives have a fitted effect of over 60% in size. The note with it: P. falciparum in erythrocytes, SYBR Green DNA, 72 h; series mostly up to 28.7 µM. The method in brief:
(§1)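 SYBR Green fluorescence (ex 485 nm, em 535 nm) reports parasite DNA after 72 h compound exposure of infected red cells at 0.3% parasitemia, 2.5% hematocrit; signal normalized to 0.29 uM artemisinin and vehicle wells.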
(In general: In qHTS, concentration-response curves come from the screen itself.)

A further assay deals with CP201. The assay is described as above. The note with it: P. falciparum in erythrocytes, SYBR Green DNA, 72 h; series mostly up to 28.7 µM. The essentials:
as §1

In the next assay the test system is CP215. The description is as above. The note with it: P. falciparum in erythrocytes, SYBR Green DNA, 72 h; series mostly up to 28.7 µM. The method in brief:
as §1

A further assay relates to CP237. The assay is described as above. As to conditions: P. falciparum in erythrocytes, SYBR Green DNA, 72 h; series mostly up to 28.7 µM. The method in brief: as §1
Assay in assay [1]: as above
The note with it: P. falciparum in erythrocytes, SYBR Green DNA, 72 h; for activity, negative = inhibition: at 28.7 µM (top of the series). The method in brief:
as §1

Another assay has as its system 7G8. Described as above. As to conditions: P. falciparum in erythrocytes, SYBR Green DNA, 72 h; series mostly up to 28.7 µM. The method in brief:
as §1

For the next assay, the system named is AA1029. The assay is described as above. The note with it: P. falciparum in erythrocytes, SYBR Green DNA, 72 h; series mostly up to 28.7 µM. The essentials: as §1
Another assay concerns ATS189. The description is as above. The note with it: P. falciparum in erythrocytes, SYBR Green DNA, 72 h; series mostly up to 28.7 µM. The method in brief:
as §1

The test system of a further assay is ATS95. The description is as above. As to conditions: P. falciparum in erythrocytes, SYBR Green DNA, 72 h; series mostly up to 28.7 µM. The method in brief: as §1
In the next assay the test system is CP185. The description is as above. As to conditions: P. falciparum in erythrocytes, SYBR Green DNA, 72 h; series mostly up to 28.7 µM. The method in brief: as §1
Another assay concerns CP191. The description is as above. As to conditions: P. falciparum in erythrocytes, SYBR Green DNA, 72 h; series mostly up to 28.7 µM. The method in brief:
as §1

Another assay has as its system CP192. The assay is described as above. As to conditions: P. falciparum in erythrocytes, SYBR Green DNA, 72 h; series mostly up to 28.7 µM. The essentials:
as §1

A further assay deals with CP211. The description is as above. The note with it: P. falciparum in erythrocytes, SYBR Green DNA, 72 h; series mostly up to 28.7 µM. The method in brief: as §1
The subject of the next assay is CP217. The assay is described as above. The note with it: P. falciparum in erythrocytes, SYBR Green DNA, 72 h; series mostly up to 28.7 µM. The method in brief:
as §1

For the next assay, the system named is 3D7. The assay is described as above. As to conditions: P. falciparum in erythrocytes, SYBR Green DNA, 72 h; series mostly up to 28.7 µM. The method in brief:
as §1

Another assay has as its system AS120. The description is as above. As to conditions: P. falciparum in erythrocytes, SYBR Green DNA, 72 h; series mostly up to 28.7 µM. The method in brief:
as §1

For a further assay, the system named is CP194. The description is as above. The note with it: P. falciparum in erythrocytes, SYBR Green DNA, 72 h; series mostly up to 28.7 µM. The method in brief: as §1
The test system of a further assay is CP203. The assay is described as above. The note with it: P. falciparum in erythrocytes, SYBR Green DNA, 72 h; series mostly up to 28.7 µM. The essentials: as §1

Records with an inconclusive call do not appear. A number with no mark means an inactive call. The source made the active and inactive calls. Calls come from the whole dose curve; as a rule, active = well fitted inhibition curve with a large enough effect; inconclusive = small, poorly fitted or top-dose-only effect; inactive = flat fitted curve, though single readings scatter.
Potency is the fitted concentration of half-maximal effect.

Consider `CC(C)=CCC1C(=O)N(c2ccccc2)N(c2ccccc2)C1=O`, for which the Potency result in the assay on C2A and with CP201 was “inactive” in each case. Moreover, the results for the Potency in the assay on CP215 and with CP237 were 13.5 µM (active) and 11.2 µM (active), respectively.
`Cc1ccc(O)c2ncccc12`: in assay [1] (parasite line B), the activity, negative = inhibition is -28.2%. Moreover, the Potency entry in the assay on 7G8, in the assay with AA1029, in the assay on ATS189, in the assay on ATS95, with C2A and in the assay on CP185 was “inactive” each time. In addition, the Potency result with CP191, with CP192, in the assay with CP201, in the assay on CP211, with CP215 and in the assay with CP217 was “inactive” throughout. For the same compound, in the assay with CP237, the Potency result was “inactive”.
`CC(C)N=C(N)/N=C(\N)Nc1ccc(Cl)cc1`: the values for the Potency (in assay [1] (parasite line A); in assay [1] (parasite line B); in the assay with CP191) were 1.12 µM (active), 1.58 µM (active) and 1 µM (active), respectively. The Potency entry with ATS95, in the assay on C2A and in the assay on CP192 was “inactive” in each case.
With `CC(=O)OCC(=O)[C@@]1(OC(C)=O)[C@@H](C)C[C@H]2[C@@H]3C[C@H](F)C4=CC(=O)C=C[C@]4(C)[C@@]3(F)[C@@H](O)C[C@@]21C`, the activity, negative = inhibition in assay [1] (parasite line A) was -18.2%. The Potency result in the assay with 3D7, in the assay on AA1029, in the assay with AS120, in the assay with ATS189, in the assay on C2A and in the assay with CP185 was “inactive” each time. Moreover, the Potency result in the assay with CP191, in the assay on CP192, in the assay on CP194, in the assay with CP201, in the assay on CP211 and in the assay with CP217 was “inactive” throughout. Moreover, in the assay on 7G8, the Potency was 8.91 µM (active).
Take `CC(C)COC(=O)c1ccc(N)cc1`: the activity, negative = inhibition in [1] (parasite line B) was -17.5%. The Potency result in the assay with 3D7, in the assay with 7G8, in the assay with AA1029, in the assay with AS120, in the assay with ATS189 and with ATS95 was “inactive” in each case. Moreover, the Potency result with C2A, in the assay with CP185, with CP191, in the assay on CP192, with CP194 and in the assay with CP211 was “inactive” in each case. Besides, the Potency entry with CP215, in the assay on CP217 and in the assay on CP237 was “inactive” each time.
Take `CO/N=C1\CN(c2nc3c(cc2F)c(=O)c(C(=O)O)cn3C2CC2)CC1CN` (stereo not given): the Potency in the assay on 3D7 is 10 µM (active); with 7G8, 7.94 µM (active); in the assay on AA1029, 7.94 µM (active); in the assay with CP191, 8.91 µM (active).
With `O=C(Nc1ccc(Oc2ccc(Cl)cc2)c(Cl)c1)c1cc(I)cc(I)c1O`, the Potency entry in the assay with 3D7, in the assay on AA1029, with ATS189, with ATS95, in the assay on C2A and with CP185 was “inactive” throughout. The Potency entry with CP192, in the assay with CP194, in the assay on CP201, with CP203 and in the assay on CP211 was “inactive” throughout. In the assay on CP217, the Potency is 0.158 µM (active).
